Assay results published in PubChem BioAssay (Tox21).
Values without a mark were called inactive. Activity calls are given as the source filed them. Calls come from the whole dose curve; as a rule, active = well fitted curve in the direction sought with a large enough effect in the repeat runs; inconclusive = weak or mixed curves; inactive = flat fitted curve, though single readings scatter.

assay: qHTS assay to test for compound auto fluorescence at 535 nm (green) in HepG2 cell free culture (AID 720686); conditions: Cell-free medium, green autofluorescence 485/535 nm; series mostly up to 91.3 µM; fluorescence, % of fluorescein control: at the top concentration
Source text: U.S. Tox21 Program National Center for Advancing Translational Sciences [NCATS] NIH Chemical Genomics Center [NCGC] U.S. Environmental Protection Agency [EPA] National Institutes of Environmental Health Sciences [NIEHS] National Toxicology Program [NTP] U.S. Food and Drug Administration [FDA] Tox21 Assay Overview: Compound auto fluorescence often interferes with screening of the compound library against various biological targets and signaling pathways. Some of these compounds may have fluorophoric properties. Such properties may interfere with the assay outputs resulting in false positives and/or negatives. To decrease such complications and ensure the compound activities are relevant in terms of biological response, the Tox21 10K compound library was screened for auto fluorescence. From the fluorophores used as reporter signals in our screening assays, the auto fluorescence equivalencies of compounds against three fluorophores have been evaluated: Triamterene, Fluorescein and Rose Bengal sodium for blue, green and red fluorescence, respectively. The fluorescence intensities were measured using Excitation/Emission wavelengths at 405/460nm, 485/535nm and 540/590nm for blue, green and red labels, respectively. This assay includes the green fluorescence data.
Tox21 Assay Protocol Summary: 5 uL of culture medium (MEM containing 10% FBS) per well was dispensed into black wall/clear bottom 1536-well plates using a Multidrop Combi Dispenser (ThermoFisher Scientific, Waltham, MA). After 23 nL compound or DMSO vehicle was transferred into assay plate by a pintool work station (Kalypsys, San Diego, CA), fluorescence intensities in the assay plates were measured by an Envision (PerkinElmer, Shelton, CT) plate reader using three labels for measuring blue, green and red fluorescence at […] 460, 535 and 590nm respectively.
% is set by controls: 0 for no effect and ±100 for the full control effect.

Row | SMILES | fluorescence, % of fluorescein control | outcome
1 | CC[C@@H]([C@H](C)O)n1ncn(-c2ccc(N3CCN(c4ccc(OC[C@@H]5CO[C@@](Cn6cncn6)(c6ccc(F)cc6F)C5)cc4)CC3)cc2)c1=O | 0.0434% [at 46 µM] | 
2 | O=C(O)c1cccc(O)c1 | 0.0109% | 
3 | Nc1ccc(Cl)cc1[N+](=O)[O-] | 0.0003% | 
4 | COC(=O)Nc1nc2ccc(C(=O)c3cccs3)cc2[nH]1 | -0.0497% [at 46 µM] | 
5 | C[N+](C)(C)CCOC(N)=O | 0.0367% [at 46 µM] | 
6 | CC(C)(C)C(=O)O | 0.0691% | 
7 | CCOC(=O)C(C)Oc1ccc(Oc2nc3ccc(Cl)cc3o2)cc1 (stereo not given) | -0.0096% | 
8 | CCOC(=O)CC(=O)C(=O)OCC | -0.168% | 
9 | O=C1NCCN1 | 0.0061% | 
10 | O=C(O)c1cccnc1C(=O)O | 0.0441% | 
11 | CCOC(=O)OCC | 0.0638% [at 95.7 µM] | 
12 | CCN(Cc1cccc(S(=O)(=O)O)c1)c1ccc(C(=C2C=CC(=[N+](CC)Cc3cccc(S(=O)(=O)[O-])c3)C=C2)c2ccccc2)cc1 | 0.0855% | 
13 | CC(=O)Oc1ccc(C(=C2CCCCC2)c2ccc(OC(C)=O)cc2)cc1 | 0.0179% [at 46 µM] | 
14 | N#C/C(=C1\SCC(c2ccccc2Cl)S1)n1ccnc1 (stereo not given) | 0.0569% [at 46 µM] | 
15 | N#C/C(=C1/SC[C@@H](c2ccc(Cl)cc2Cl)S1)n1ccnc1 |  | inactive
16 | c1cc[c]([Bi]([c]2ccccc2)[c]2ccccc2)cc1 | 0.103% | 
17 | C=CCCCCCCCCCCCCCCCC | -0.0312% [at 3.72 µM] | 
18 | COCCOC | -0.0712% | 
19 | C[Si]1(C)O[Si](C)(C)O[Si](C)(C)O1 | 0.0699% | 
20 | c1cnc2c(n1)CCCC2 | -0.0041% | 

Row | SMILES | fluorescence, % of fluorescein control | outcome
21 | CCOC(=O)c1ccccc1C | 0.0449% | 
22 | Cc1cc2nc3ccc(=[N+](C)C)cc-3sc2cc1N | 0.124% [at 46 µM] | 
23 | CC(C)(C)C(=O)C(Oc1ccc(Cl)cc1)n1ccnc1 (stereo not given) | 0.953% [at 46 µM] | 
24 | O=C(O)C(Cc1cc(I)c(O)c(I)c1)c1ccccc1 (stereo not given) | 0.0003% [at 46 µM] | 
25 | CCOC(=O)/C=C/C(=O)O | -0.0976% | 
26 | CCC(=O)OC/C=C/c1ccccc1 | 0.0513% | 
27 | CCCCC(CC)C(=O)OCCOCCOCCOCCOC(=O)C(CC)CCCC (stereo not given) | -0.0103% | 
28 | C[N+]1(C)CCC(=C(c2ccccc2)c2ccccc2)CC1 | 0.0841% [at 18.6 µM] | 
29 | NCC1CCCC(CN)C1 (stereo not given) | -0.0155% | 
30 | Fc1c(F)c(F)c(Br)c(F)c1F | -0.104% | 
31 | Cc1ccc(Nc2nccc(N(C)c3ccc4c(C)n(C)nc4c3)n2)cc1S(N)(=O)=O | 0.0124% [at 46 µM] | 
32 | Cc1cc(O)c2c(O)c3c(O)cccc3cc2c1 | 0.119% [at 46 µM] | 
33 | NC(=O)N(O)[C@@H]1C=C[C@H](Oc2cccc(Oc3ccc(F)cc3)c2)C1 | 0.0977% | 
34 | CCCCCCCC/C=C\CCCCCCCC(=O)OC(CO)CO | 0.0848% | 
35 | CC1CC(O)CC(C)(C)C1 (stereo not given) |  | inactive
36 | CC(C)(C)CC(C)(C)c1ccc(OCCO)cc1 |  | inactive
37 | CCCC(=O)O[C@]1(C(=O)COC(=O)CC)CC[C@H]2[C@@H]3CCC4=CC(=O)CC[C@]4(C)[C@H]3[C@@H](O)C[C@@]21C | 0.0636% [at 46 µM] | 
38 | CC(=N\O)/C(C)=N/O | -0.0267% | 
39 | NC(=O)Cn1c(=O)cc(CCN2CCN(c3nccc4sccc34)CC2)c2ccc(F)cc21 | 0.0014% | 
40 | Nc1ccc(C(=O)OCCCOC(=O)c2ccc(N)cc2)cc1 | 0.016% | 
